# Out of some 48,000 compounds screened, about 13,000 (27%) showed an effect of 50% or more. The list shows a part of the results.
# Test system: Wolbachia pipientis
# Test: Anti-Wolbachia Cell-Based Screen
# Type: functional
# Set-up: scale not given: in the data most compounds retested in dose-response had high values
# Details: 5 µM
row,Compound,Percent Effect [%]
1,COc1ccc(-c2cccc(-c3ccn(CC4COCCO4)n3)c2)nn1 (stereo not given),-12.89
2,Cl.NC1CCN(C(=O)c2c(F)cccc2Br)CC1,2.266
3,Cc1cnc(C)c(N2CCCC(CC3CC3)(C(=O)O)C2)n1 (stereo not given),0.08182
4,CCN1CCO[C@@H]2CN(S(=O)(=O)c3cccs3)CC[C@@H]2C1.O=C(O)C(F)(F)F,101.9
5,CN(C)C(=O)c1ccc(C(C(=O)O)N(C)Cc2ccccc2Cl)cc1 (stereo not given),24.87
6,Cc1cccnc1CC(C)N(C)C(=O)c1ccoc1C (stereo not given),-11.81
7,CCn1cc(S(=O)(=O)NCC(OC)c2ccccc2)cn1 (stereo not given),8.527
8,Cc1cc(C(=O)N2CCNC(=O)CC2)c(C)n1CC(F)(F)F,-3.477
9,CC(C)(CNC(=O)C1(c2cccc(Br)c2)CCOCC1)C(=O)O,-13.82
10,Cc1nc(CN2CCC(CNC(=O)Nc3ccccc3)CC2)oc1C,-9.889
11,CCN1CCN(c2ncnc3c2CCN(C(=O)C2CC2)C3)CC1,-21.72
12,Cc1ccsc1C(=O)N1CCC2(CC(C(=O)N(C)C(C)C)=NO2)C1 (stereo not given),115.3
13,Cc1cnn(CC2CCCN2Cc2nccn2C)c1 (stereo not given),-1.089
14,O=C(c1cnn2c1OCCC2)N1CCN(C/C=C/c2ccccc2)CC1,8.023
15,CO[C@H]1CCN(S(=O)(=O)c2cccs2)[C@H]1Cc1cccnc1.O=C(O)C(F)(F)F,-2.032
16,CNC(=O)CS(=O)(=O)C1CCN(S(=O)(=O)c2cccnc2)CC1,10.97
17,Cc1cccc2ncnc(N3CCOC(C)C3)c12 (stereo not given),0.1008
18,Cc1ccc(-c2nc(CN3CCC(N4CCNC4=O)CC3)co2)cc1,99.39
19,Cc1cc(C)n(CCC(=O)N2CCCCC2c2nccs2)n1 (stereo not given),97.13
20,Cc1ccc(N2CC[C@H](O)[C@@H]2Cc2cnn(C)c2)nn1,105.5
21,CN(C)CC(=O)N1CCC2(CC1)CN(c1ncccn1)CCO2.O=C(O)C(F)(F)F,-4.698
22,CC(=O)Nc1nc(C(=O)NC(C)c2ccc(F)c(F)c2)cs1 (stereo not given),54.27
23,Cn1ncc(NCc2cccc(COC(C)(C)C)c2)c(Cl)c1=O,-1.578
24,O=C(NCC1(O)CCSC1)c1ccn(-c2ccccc2F)n1 (stereo not given),-10.8
25,COc1cc(C(=O)N(Cc2cnn(C)c2)C(C)C)ccc1OC(C)C,121.6

row,Compound,Percent Effect [%]
1,CCc1nc(C2CCCN(C(=O)c3cccc(C(N)=O)c3)C2)no1 (stereo not given),115.3
2,Fc1ccc(OCc2nnc([C@H]3CCN(Cc4ccccn4)C3)o2)cc1,11.6
3,Cc1n[nH]c(CN2CCN(C(=O)C3CCC3)[C@@H]3CS(=O)(=O)C[C@@H]32)n1,-3.785
4,Cc1cccc(-c2ccc3nc(C4CCN(CC5CC5)CC4)nn3c2)c1.O=C(O)C(F)(F)F,10.89
5,COc1c(F)cccc1C(=O)NC(C)c1cnn(C)c1 (stereo not given),2.584
6,Cc1ccc(Cl)cc1-n1nnnc1C1(N2CCCC2)CCCC1,-26.05
7,Cn1cc(C(=O)Nc2cc(F)ccc2OCC2CCCO2)ccc1=O (stereo not given),100.3
8,CCOCC(=O)N1CCC(C(O)c2ccc(F)cc2)CC1 (stereo not given),-2.843
9,CCc1noc(CN(C)C(=O)c2ccccc2-c2ncn[nH]2)n1,-19
10,CCC(Oc1ccc(N(C)S(C)(=O)=O)cc1)C(=O)N(C)C (stereo not given),-17.11
11,O=C(CCS(=O)(=O)C1CCCC1)N1CCCC(n2ccnc2)C1 (stereo not given),7.067
12,c1cncc(NCCNC2CCSC2)c1 (stereo not given),14.04
13,CCOc1ccc(NC(=O)NC2CCc3nc(C)nn3C2)cc1Cl (stereo not given),-21
14,CC(=O)N1CC=C(n2c(=O)[nH]c3ccccc32)CC1,120.7
15,COC(=O)[C@H](CSC)Nc1nc(C2CCCC2)nc2c1cnn2C,-6.594
16,Cc1ccc(CC(=O)N2CCCC(c3cc(C)[nH]n3)C2)cn1 (stereo not given),-0.4689
17,CSCC[C@@H](CO)n1ccnc1-c1ccc(C)o1,-18.99
18,O=C(NCC1COCCO1)c1csc(Cc2ccccc2)n1 (stereo not given),-4.558
19,Cc1ccc(C(=O)NC2CCCCNC2=O)c(=O)[nH]1 (stereo not given),-8.505
20,CCCNC(=O)Cn1c(-n2nc(C)cc2C)nc(CCC)cc1=O,109.3
21,Cn1cc(CCCN2CCN(C(=O)c3cccc(O)c3)CC2)cn1,-1.766
22,O=C(NCc1cnn2ccccc12)NC1CCCC1,-4.156
23,c1cnnc(N2CCCC2CNCc2nc(-c3ccsc3)no2)c1 (stereo not given),0.4887
24,CC(=O)N(C)c1nc(CN2CCOC(Cn3cccn3)C2)cs1 (stereo not given),-26.66
25,O=C(CCc1ccccc1)N1CCCCC1C1OCCO1 (stereo not given),-4.281

row,Compound,Percent Effect [%]
1,CCOc1ccc(CN(C)C(=O)NC(C)c2nncn2C)cc1 (stereo not given),-12.44
2,COCCNC(=O)N1CCN(C(C)C(=O)NC2CCCC2)CC1 (stereo not given),-10.58
3,CCc1nc(N)sc1C(=O)N1CCC(c2cc(O)nc(C)n2)CC1,-4.912
4,N#Cc1cccc(CN2CCCC2Cn2cncn2)c1 (stereo not given),-16.52
5,Cc1cc(-c2ccc(C(C)N3CCCCC3)cc2)cnc1N (stereo not given),11.64
6,CCc1ccc2nc(C)cc(C(=O)NC3CCCCNC3=O)c2c1 (stereo not given),-55.41
7,Cc1nccc(N2CCC(=O)N(CC3CC3)C(C(C)C)C2)n1 (stereo not given),-7.894
8,O=C1CCC2(CCNCC2)CN1CCCNc1cccnc1,-8.003
9,Cc1oc(C(=O)Nc2ccccc2F)cc1S(N)(=O)=O,99.25
10,Cc1n[nH]c(C)c1CCC(=O)N[C@@H]1CCC[C@@H](Oc2ccccc2)[C@@H]1O,124.4
11,O=C(c1cccn1Cc1cccs1)N1CCN(C(=O)C2CC2)CC1,-0.05599
12,O=C(Cc1ccccc1Cl)N1CCCC(n2cncn2)C1 (stereo not given),-8.361
13,Cc1cccc(COC[C@@]23CCC[C@@H]2CN(S(=O)(=O)N(C)C)C3)n1.O=C(O)C(F)(F)F,-15.69
14,N[C@@H]1CC[C@@H](Nc2nccc(CCC(F)(F)F)n2)C1,-1.257
15,CC(C)CS(=O)(=O)CC(=O)N(C)Cc1ccc(OC(F)F)cc1,-10.21
16,COCC(=O)N1C[C@@H](C)[C@](O)(C(C)C)C1,101.1
17,Cc1nn(C)c2c(N3CCN(C(=O)C4CCC4)CC3)ncnc12,3.567
18,O=C(C1CC=CC1)N1CCc2c(COCc3ccncc3)cncc2C1.O=C(O)C(F)(F)F.O=C(O)C(F)(F)F,-4.118
19,CS(=O)(=O)c1nccn1Cc1ccc(Cl)cc1,-5.692
20,COc1coc(C(=O)Nc2ccncc2)cc1=O,119.4
21,O=C(c1scc2c1OCCO2)N1CCOC(Cc2ccc(F)cc2)C1 (stereo not given),-34.62
22,O=C(CO)N1CC2(CCN(c3ccccc3)C2)C1,-2.652
23,Cc1cn2c(=O)c(-c3ccnc(NC4CCOCC4)n3)cnc2s1,101.9
24,Cc1cnn(CC2CCN(CC(O)c3ccc(F)cc3)CC2)c1 (stereo not given),-5.813
25,CCN1CC(C)(C)CN(C(=O)CCc2ccccc2)CC1=O,98.77

row,Compound,Percent Effect [%]
1,O=C(C1CCC1)N1CCC2(CCN(Cc3cccc(F)c3)CC2)CC1.O=C(O)C(F)(F)F,18.44
2,Cc1nc[nH]c1-c1c(-c2ccccc2)ncn1C1CCNC1 (stereo not given),7.819
3,CCOC(=O)N1CCN(c2nc(N3CCCC3)c3ccccc3n2)CC1,-6.467
4,CC(=O)N1C[C@@H](c2ccsc2)[C@@H]2CN(Cc3ccccc3Cl)CC[C@@H]21,132.7
5,COc1cc2c(c(OC)c1OC)CCN(CCN1CCCCC1)CC2,112.9
6,Cc1csc(CN2C[C@@H]3CN(CC4CCOCC4)CCO[C@@H]3C2)n1,-2.484
7,CC1CCC(O)(CN2CCN(CCNC(=O)C3CCC3)CC2)CC1 (stereo not given),8.242
8,CCc1cnc(N2CC[C@H]3[C@@H]2CCC(=O)N3CC2CCOCC2)nc1.O=C(O)C(F)(F)F,-1.93
9,CCN(CC)S(=O)(=O)c1ccc(OC)c(NC(=O)CSC)c1,-7.74
10,CCn1cnnc1CNC(=O)N1CCN(CCc2ccccc2)CC1,119.3
11,O=C(NCc1cccs1)C1CCCN(c2cc(-n3cncn3)ncn2)C1 (stereo not given),-5.792
12,CC(=O)NCC(=O)N1CCc2nc(C)nc(C)c2CC1,-10.4
13,Cc1[nH]ncc1CCCNC(=O)N1CCOC(C)C1 (stereo not given),-4.876
14,CC(C)Cc1cc(NC(=O)c2n[nH]c3ccccc23)n(C)n1,100
15,CCC(CN1CCCCC1)NC(=O)C1(c2cccc(F)c2)CC1.O=C(O)CC(O)(CC(=O)O)C(=O)O (stereo not given),128.4
16,CCn1ccnc1CN(C)Cc1nc(Cc2ccccc2Cl)no1,-11.87
17,Cc1cnc2n(c1=O)CC(C(=O)Nc1cccc3cccnc13)CS2 (stereo not given),0.1912
18,CC(=O)N1CCN(Cc2ccc(OCc3nccn3C)cc2)CC1,94.07
19,CN(C)Cc1cc(C2CCCCN2S(=O)(=O)c2cccc(Cl)c2)nn1C.Cl (stereo not given),167.4
20,CCOCC(O)CN1CCN(C(=O)c2cnc3n[nH]c(C)c3c2)CC1 (stereo not given),-0.1708
21,CC(C)NC(=O)NCc1cc(-c2cccc(Cl)c2)nn1C,128.3
22,CC1CCN(C(=O)[C@@H]2C[C@H]3OCC[C@H]3N(Cc3ccoc3)C2)CC1.O=C(O)C(F)(F)F,-6.203
23,COc1ncc(NS(=O)(=O)c2ccc(F)cc2F)cn1,7.047
24,Cc1nc(C(=O)N2CCOC(Cc3ccc(F)cc3)C2)co1 (stereo not given),139
25,CN1CCC(N(Cc2ccco2)S(=O)(=O)c2ccc(Cl)cc2)CC1,18.55

# Source: ChEMBL document CHEMBL3988442, “University of Dundee, Small-Polar-MMV Screening Library” (2021)
